Assay results reported in PubChem BioAssay.
Activity calls are given as the source filed them.

How the values were obtained:
[1] = tested on: Plasmodium falciparum Sir2 (PF13_0152, Sir2A); assay: Plasmodium falciparum Sir2A binding compounds – biochemical, small-molecule microarray, 635 nm fluorescence, primary screen (AID 1098); settings: fluorescence 635 nm, higher = more signal;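 note: score merges spot fluorescence intensity with its signal-to-noise ratio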
[2] = probe aDKK1 binding to arrayed compounds – biochemical, biotinylated probe, 635/667 nm fluorescence, primary screen (AID 1099); settings: small-molecule microarray, higher = more signal;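 note: score merges 667nm spot fluorescence with signal to noise across triplicate slides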
[3] = probe aCHRDL2 binding to arrayed compounds – biochemical, biotinylated probe, 635/667 nm fluorescence, primary screen (AID 1100); settings: small-molecule microarray, higher = more signal
[4] = change in splice reporter luminescence, either direction, cell-based, HEK293, spliceosome inhibition project, primary screen (AID 1101); settings: HEK293 splicing luciferase reporter, 24 h, higher = more signal, called active from +8 up or from −8 down;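 note: HEK293 cells carrying a splicing-competent luciferase reporter gene; test concentration not given here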
[5] = biological target: Fibroblast growth factor 10 (Homo sapiens) (UniProt O15520); assay: compounds binding fibroblast growth factor 10 – biochemical, small-molecule microarray, 635 nm fluorescence, primary screen (AID 1102); settings: FGF10 binding, fluorescence 635 nm, higher = more signal
[6] = tested on: glycogen synthase kinase-3 (GSK3A per assay name; protocol says GSK3B); assay: compounds binding glycogen synthase kinase-3 – biochemical, small-molecule microarray, 635 nm fluorescence, GSK3A, primary screen (AID 1103); settings: fluorescence 635 nm, higher = more signal; note: the record names both GSK3A and GSK3B
[7] = biological target: Epidermal growth factor receptor (Homo sapiens) (UniProt P00533); assay: compounds binding epidermal growth factor receptor – biochemical, small-molecule microarray, 635 nm fluorescence, primary screen (AID 1104); settings: EGFR binding, higher = more signal;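 note: score merges 667 nm emission intensity with spot signal to noise over triplicate slides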
[8] = biological target: Follistatin-related protein 3 (Homo sapiens) (UniProt O95633); assay: compounds binding follistatin-related protein 3 – biochemical, small-molecule microarray, 635 nm fluorescence, primary screen (AID 1105); settings: FSTL3 binding, higher = more signal;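 note: score merges emission near 667 nm and signal to noise per printed spot across three slides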
[9] = biological target: Dickkopf-related protein 1 (Homo sapiens) (UniProt O94907); assay: small molecules binding DKK1 protein – biochemical, small-molecule microarray, 635 nm fluorescence scan, primary screen (AID 1106); settings: higher = more signal;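 note: score merges emission near 667 nm with signal to noise over three replicate slides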
[10] = tested on: Inhibin beta A chain (activin A); assay: small molecules binding activin A – biochemical, small-molecule microarray, 635 nm fluorescence scan, primary screen (AID 1107); settings: INHBA, higher = more signal;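 note: mouse activin A protein probed at 4.33 µg/mL on printed slides; score merges bound-protein fluorescence near 667 nm with spot signal-to-noise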
[11] = tested on: Human papillomavirus type 1a protein E7 (residues 44-93); assay: small molecules binding HPV E7 44-93 – biochemical, small-molecule microarray, residues 44-93, 635 nm fluorescence, primary screen (AID 1108); settings: fluorescence 635 nm, higher = more signal;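 note: E7 fragment applied at 1 µg/mL in TBST for 1 h at 4 C; score combines spot fluorescence with its signal to noise ratio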
[12] = hepatitis C replication reporter changes, two-sided – Huh7 cells, luciferase reporter, HCV replication inhibitor project, primary screen (AID 1109); settings: Huh7 HCV replicon luciferase reporter, 48 h; higher = more signal;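 note: huh7 hepatoma cells harbouring a luciferase neomycin HCV replicon reporter; luciferase luminescence as measure of HCV replicon replication; test concentration not given here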
[13] = biological target: Left-right determination factor 2 (Homo sapiens) (UniProt O00292); assay: small molecules binding LEFTY2 protein – biochemical, small-molecule microarray, 635 nm fluorescence scan, primary screen (AID 1110); settings: higher = more signal
[14] = biological target: Calmodulin-1 (Homo sapiens) (UniProt P0DP23); assay: small molecules binding calmodulin-1 with EGTA – biochemical, small-molecule microarray, Cy5-labelled CALM1, profiling panel (AID 1111); settings: Cy5-CALM1 binding fluorescence, higher = more signal;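 note: labelled calmodulin applied in Tris saline Tween buffer holding calcium plus EGTA and DTT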
[15] = biological target: Calmodulin-1 (Homo sapiens) (UniProt P0DP23); assay: small molecules binding Ca-loaded calmodulin-1 – biochemical, small-molecule microarray, Cy5-labelled CALM1, plus calcium, artefact control for SMM control-protein annotation, profiling panel (AID 1112); settings: Cy5-CALM1 binding fluorescence, higher = more signal;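 note: score merges spot fluorescence with signal to noise from triplicate slides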
[16] = probe aWnt5a binding to arrayed compounds – biochemical, biotinylated probe, 635/667 nm fluorescence, primary screen (AID 1113); settings: small-molecule microarray, higher = more signal;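 note: score merges 667 nm fluorescence intensity with signal-to-noise per printed feature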
[17] = probe aShh binding to arrayed compounds – biochemical, biotinylated probe, 635/667 nm fluorescence, primary screen (AID 1114); settings: small-molecule microarray, higher = more signal;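 note: probe is biotin-labelled aShh protein from a stem cell growth factor screen; measures binding of labelled protein to compounds printed on the slide; score merges feature fluorescence at 667 nm with signal-to-noise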
[18] = probe aNog binding to arrayed compounds – biochemical, biotinylated probe, 635/667 nm fluorescence, primary screen (AID 1115); settings: small-molecule microarray, higher = more signal;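 note: probe is biotinylated aNog protein used at 0.15 µg/mL for 1 h at 4 C; z-score combines 667 nm fluorescence of each spot with its signal to noise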
[19] = biological target: Torsin-1A-interacting protein 1 (Homo sapiens) (UniProt Q5JTV8); assay: compound microarray binding of lysate hLAP1 – cell lysate, small-molecule microarray, COS7 lysate, 635/667 nm fluorescence, primary screen (AID 1116); settings: 635 nm fluorescence, higher = more signal
[20] = biological target: Alpha-bungarotoxin (Bungarus multicinctus) (UniProt P60615); assay: compounds binding labelled alpha-BTX control protein – biochemical, small-molecule microarray, Alexa647 label, 635/667 nm fluorescence, artefact control for SMM control protein annotation, profiling panel (AID 1117); settings: alpha-BTX-A647 binding fluorescence, higher = more signal
Chain of Alpha-bungarotoxin (Bungarus multicinctus) (P60615 whole entry, looked up): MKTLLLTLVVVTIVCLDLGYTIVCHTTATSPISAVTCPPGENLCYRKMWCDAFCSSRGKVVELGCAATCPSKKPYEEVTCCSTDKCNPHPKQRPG

Chain of Left-right determination factor 2 (Homo sapiens) (O00292 whole entry, looked up): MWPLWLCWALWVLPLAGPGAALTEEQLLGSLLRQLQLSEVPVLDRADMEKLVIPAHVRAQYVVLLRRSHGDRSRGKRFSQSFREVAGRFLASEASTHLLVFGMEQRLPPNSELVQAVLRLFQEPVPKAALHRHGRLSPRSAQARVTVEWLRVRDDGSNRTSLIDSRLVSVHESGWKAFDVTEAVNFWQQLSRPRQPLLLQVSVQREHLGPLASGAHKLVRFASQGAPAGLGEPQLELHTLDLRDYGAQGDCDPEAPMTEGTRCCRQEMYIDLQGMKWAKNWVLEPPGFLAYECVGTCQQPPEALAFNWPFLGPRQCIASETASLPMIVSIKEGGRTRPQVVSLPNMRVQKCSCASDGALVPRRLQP
Chain of Torsin-1A-interacting protein 1 (Homo sapiens) (Q5JTV8 whole entry, looked up): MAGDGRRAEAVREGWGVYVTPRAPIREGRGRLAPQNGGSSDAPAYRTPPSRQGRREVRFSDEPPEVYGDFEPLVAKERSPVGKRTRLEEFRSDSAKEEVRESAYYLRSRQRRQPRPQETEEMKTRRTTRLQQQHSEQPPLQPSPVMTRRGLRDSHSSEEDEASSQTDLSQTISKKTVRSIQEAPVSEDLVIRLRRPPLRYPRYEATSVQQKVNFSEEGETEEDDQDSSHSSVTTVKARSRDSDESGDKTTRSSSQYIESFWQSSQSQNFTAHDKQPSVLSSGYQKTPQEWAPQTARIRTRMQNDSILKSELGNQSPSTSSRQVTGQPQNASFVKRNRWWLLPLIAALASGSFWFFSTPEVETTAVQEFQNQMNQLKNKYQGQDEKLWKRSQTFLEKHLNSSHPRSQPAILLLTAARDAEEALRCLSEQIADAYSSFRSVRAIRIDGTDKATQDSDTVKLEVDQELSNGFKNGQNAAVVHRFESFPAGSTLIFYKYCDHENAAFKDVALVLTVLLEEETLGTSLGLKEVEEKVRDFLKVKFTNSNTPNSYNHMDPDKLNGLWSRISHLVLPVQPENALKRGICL
Chain of Follistatin-related protein 3 (Homo sapiens) (O95633 whole entry, looked up): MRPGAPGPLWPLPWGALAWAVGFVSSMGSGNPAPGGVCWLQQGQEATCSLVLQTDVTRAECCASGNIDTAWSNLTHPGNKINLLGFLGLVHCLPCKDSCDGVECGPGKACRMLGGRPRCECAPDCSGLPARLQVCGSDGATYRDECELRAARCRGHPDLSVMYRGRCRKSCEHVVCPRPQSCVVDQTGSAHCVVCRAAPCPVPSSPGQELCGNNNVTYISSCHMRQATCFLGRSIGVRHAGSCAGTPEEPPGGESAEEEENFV
Chain of Dickkopf-related protein 1 (Homo sapiens) (O94907 whole entry, looked up): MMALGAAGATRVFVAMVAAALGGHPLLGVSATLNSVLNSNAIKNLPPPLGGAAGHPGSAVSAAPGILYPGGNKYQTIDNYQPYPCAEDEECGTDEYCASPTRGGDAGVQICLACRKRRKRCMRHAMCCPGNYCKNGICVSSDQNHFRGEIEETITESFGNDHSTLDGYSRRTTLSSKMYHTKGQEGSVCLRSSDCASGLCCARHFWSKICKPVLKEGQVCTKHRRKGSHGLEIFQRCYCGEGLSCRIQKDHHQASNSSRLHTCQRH
Chain of Epidermal growth factor receptor (Homo sapiens) (P00533 whole entry, looked up): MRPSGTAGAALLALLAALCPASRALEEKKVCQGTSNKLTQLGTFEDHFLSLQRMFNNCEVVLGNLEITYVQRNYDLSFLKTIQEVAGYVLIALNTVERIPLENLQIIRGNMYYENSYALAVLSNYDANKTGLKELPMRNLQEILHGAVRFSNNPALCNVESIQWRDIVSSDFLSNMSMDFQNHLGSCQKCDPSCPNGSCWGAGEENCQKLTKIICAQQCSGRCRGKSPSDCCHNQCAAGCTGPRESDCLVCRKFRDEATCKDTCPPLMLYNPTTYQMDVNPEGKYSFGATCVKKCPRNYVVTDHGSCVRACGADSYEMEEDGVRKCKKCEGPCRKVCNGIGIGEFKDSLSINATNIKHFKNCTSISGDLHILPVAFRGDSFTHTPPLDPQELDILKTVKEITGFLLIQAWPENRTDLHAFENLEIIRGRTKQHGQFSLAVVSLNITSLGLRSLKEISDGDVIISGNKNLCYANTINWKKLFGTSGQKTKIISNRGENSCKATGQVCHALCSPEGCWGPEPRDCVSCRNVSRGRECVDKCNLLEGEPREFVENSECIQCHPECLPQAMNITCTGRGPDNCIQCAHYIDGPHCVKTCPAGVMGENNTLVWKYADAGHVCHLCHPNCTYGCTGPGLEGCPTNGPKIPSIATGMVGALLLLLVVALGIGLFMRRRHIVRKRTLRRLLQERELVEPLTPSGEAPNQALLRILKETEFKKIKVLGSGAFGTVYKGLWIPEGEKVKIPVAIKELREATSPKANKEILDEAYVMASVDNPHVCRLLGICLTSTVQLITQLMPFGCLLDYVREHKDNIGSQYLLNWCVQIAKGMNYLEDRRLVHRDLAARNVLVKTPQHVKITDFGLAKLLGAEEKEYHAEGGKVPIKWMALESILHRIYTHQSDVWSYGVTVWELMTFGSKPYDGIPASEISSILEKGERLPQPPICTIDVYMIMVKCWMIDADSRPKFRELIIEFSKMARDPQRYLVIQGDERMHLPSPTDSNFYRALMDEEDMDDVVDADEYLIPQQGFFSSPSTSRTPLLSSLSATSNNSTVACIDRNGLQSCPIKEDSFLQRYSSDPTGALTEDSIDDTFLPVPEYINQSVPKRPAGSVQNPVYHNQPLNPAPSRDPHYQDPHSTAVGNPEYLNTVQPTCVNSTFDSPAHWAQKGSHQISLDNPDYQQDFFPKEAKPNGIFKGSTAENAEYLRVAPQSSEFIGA
Chain of Fibroblast growth factor 10 (Homo sapiens) (O15520 whole entry, looked up): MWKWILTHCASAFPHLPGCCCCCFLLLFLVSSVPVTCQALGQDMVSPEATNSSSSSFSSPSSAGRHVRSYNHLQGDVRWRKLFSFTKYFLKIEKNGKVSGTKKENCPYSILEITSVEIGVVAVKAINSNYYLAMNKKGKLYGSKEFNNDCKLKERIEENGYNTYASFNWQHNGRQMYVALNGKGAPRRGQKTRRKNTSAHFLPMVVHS

Structure (SMILES)	composite z-score [1]	composite z-score [2]	composite z-score [3]	z-score [4]	composite z-score [5]	composite z-score [6]	composite z-score [7]	composite z-score [8]	composite z-score [9]	composite z-score [10]	composite z-score [11]	z-score [12]	composite z-score [13]	composite z-score [14]	composite z-score [15]	composite z-score [16]	composite z-score [17]	composite z-score [18]	composite z-score [19]	composite z-score [20]
CCOC(=O)C1=CCC(c2ccco2)N(S(=O)(=O)c2ccc(C)cc2)C1 (stereo not given)	1.04	0.363	-0.0042	0.0407 (inactive)	1.12	1.3	0.422	1.22	0.49	1.35	1.36	-2.3	0.297	0.921	0.0331	0.0279	0.0048	-0.423	0.761	0.818
C=C[C@@H](C)[C@H](O)c1ccc(OCCO)cc1	-0.112	-0.234	0.825	-0.474 (inactive)	-1.57	-1.25	-2.14	-1.71	-1.5	-1.57	-0.355	0.27	-2.31	-0.912	0.521	-0.262	-0.289	-0.446	-0.73	-1.16
[N-]=[N+]=NCc1ccccc1[C@@H]1OC(c2ccc(OCCCO)cc2)=N[C@]1(Cc1ccccc1)C(=O)NCCN1CCOCC1	1.03	0.657	0.58	0.0496 (inactive)	0.868	0.616	-0.102	0.567	-0.383	0.798	1.42	-2.37	0.133	1.2	0.558	0.0825	0.1	0.684	0.946	0.63
O=C(NCCN1CCOCC1)[C@@H]1c2ccccc2C(=O)N(Cc2ccccc2)[C@H]1c1ccc(CO)cc1	0.84	-0.117	0.82	-0.316 (inactive)	-0.765	-1.13	-1.81	-0.481	-0.667	0.269	-0.639	-0.887	-1.45	0.446	-1	-0.219	0.214	-0.224	-1.47	-1.06
CC(C)(C)OC(=O)CC[C@]12N=C(c3ccc(OCCCO)cc3)O[C@H]1c1ccccc1N(Cc1ccccc1)C2=O	0.907	0.492	0.462	-0.601 (inactive)	1.18	1.26	-0.0167	0.483	0.168	0.777	0.552	-2.09	0.27	0.42	0.348	-0.0765	-0.0969	0.963	1.36	1.28
CCC(CC)C(O)C1C=CC2C(=O)N(c3ccccc3)C(=O)C2N1Nc1ccc([N+](=O)[O-])cc1 (stereo not given)	0.629	1.02	0.638	-0.16 (inactive)	0.632	1.21	0.102	0.393	-0.351	0.761	1.47	-0.451	-0.139	1.27	0.717	0.152	0.04	0.0323	0.0001	1.42
